Test [1] has as its target Arylsulfatase A (Homo sapiens) (UniProt P15289). Kind of test: qHTS screen for enhancers of Arylsulfatase A (ASA1): LOPAC Validation Assay (AID 720538). Note: potency is the fitted concentration of half-maximal effect. Summed up:
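SV40-transformed skin fibroblasts from an MLD patient (ASA-I179S) were treated with compounds for 48h at 37 degree C, then lysed with 0.5mM pNCS final substrate for 14h at room temperature; NaOH stop, fluorescence read (Ex=525 nm; Em=598 nm).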
Background: In qHTS, concentration-response curves come from the screen itself.

The nature of test [2]: qHTS for compounds that reverse cellular toxicity of Amyloid beta (A-beta) peptide in yeast: LOPAC Validation Assay (AID 720559). The method, boiled down: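 Yeast cells expressing toxic A-beta were combined with pinned compounds in growth medium and incubated 48 hr at 30 C. Growth was read as absorbance at 600 nm and normalized to DMSO and to an equimolar FeCl3/clioquinol positive control.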

Test [3] in a line: qHTS for Activators of Parkin Expression: LOPAC Validation Assay (NLuc Reporter) (AID 720572). The method, boiled down:
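NLuc signal, read 10 min after reagent and following a prior FLuc read, is normalized to DMSO (0) and positive controls (100%). Cells: neuronal Parkin-promoter coincidence reporter line; compounds tested 7-point, 24 h, 37 C, 5% CO2.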

Test [4] has as its target Tyrosine-protein kinase Yes (Homo sapiens) (UniProt P07947). The experiment in a line: qHTS for small molecule inhibitors of Yes1 kinase: Primary Screen (AID 686947). Note: potency is the fitted concentration of half-maximal effect; nearly all actives have a fitted effect of over 60% in size. Summed up:
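In this qHTS format, inhibition is expressed relative to DMSO controls with enzyme (maximum) and without enzyme (minimum). The 60 min room-temperature reaction uses 0.1 mM ATP, with ADP detected by luminescence.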

Test [5] can be described thus: qHTS for small molecule inhibitors of Yes1 kinase: Counter Assay (AID 686950).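 Note: no kinase present so only ADP-Glo detection of a fixed ADP amount is tested; luminescence from ADP-Glo reporting ADP in a fixed ATP and ADP mixture; series mostly up to about 77 µM.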 Summed up:
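No kinase present; 0.08 mM ATP + 0.02 mM ADP in 50 mM Tris pH 7.5, 10 mM MgCl2, 150 mM NaCl, 1 mM DTT; 20 min compound preincubation, 60 min RT, ADP-Glo luminescence, normalized to ATP/ADP (max) and ATP-only (min).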

Test [6] can be described thus: qHTS for Activators of Parkin Expression: LOPAC Validation Assay (FLuc Reporter) (AID 720573). The method, boiled down:
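Neuronal cell line stably carrying FLuc/NLuc coincidence reporter under Parkin promoter; cells plated 24 h, then compounds added in 7-point dose response for 24 h at 37 C. FLuc luminescence read; normalized to DMSO and positive control (100%).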

Records with an inconclusive call do not appear. Entries that show only a call come without a potency. Active and inactive are the calls of the source. Calls come from the whole dose curve; as a rule, active = well fitted curve in the direction sought with a large enough effect; inconclusive = small, poorly fitted or top-dose-only effect, or another doubt; inactive = no such curve, though single readings can be large; an effect the other way counts as inactive or inconclusive.

Sequence of Arylsulfatase A (Homo sapiens) (P15289 whole entry, looked up): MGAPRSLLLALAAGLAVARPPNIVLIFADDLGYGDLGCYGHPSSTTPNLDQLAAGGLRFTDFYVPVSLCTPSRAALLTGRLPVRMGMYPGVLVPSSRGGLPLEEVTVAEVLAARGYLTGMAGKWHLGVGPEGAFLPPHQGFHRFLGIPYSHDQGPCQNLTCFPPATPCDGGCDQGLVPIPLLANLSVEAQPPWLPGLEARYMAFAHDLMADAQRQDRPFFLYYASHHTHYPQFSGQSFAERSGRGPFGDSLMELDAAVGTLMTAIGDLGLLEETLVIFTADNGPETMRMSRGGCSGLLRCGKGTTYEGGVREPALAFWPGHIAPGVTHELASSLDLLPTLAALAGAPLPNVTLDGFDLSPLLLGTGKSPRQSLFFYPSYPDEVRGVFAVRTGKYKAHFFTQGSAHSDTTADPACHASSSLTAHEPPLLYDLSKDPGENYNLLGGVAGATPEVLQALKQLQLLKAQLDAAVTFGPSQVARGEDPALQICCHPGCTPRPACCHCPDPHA
Sequence of Tyrosine-protein kinase Yes (Homo sapiens) (P07947 whole entry, looked up): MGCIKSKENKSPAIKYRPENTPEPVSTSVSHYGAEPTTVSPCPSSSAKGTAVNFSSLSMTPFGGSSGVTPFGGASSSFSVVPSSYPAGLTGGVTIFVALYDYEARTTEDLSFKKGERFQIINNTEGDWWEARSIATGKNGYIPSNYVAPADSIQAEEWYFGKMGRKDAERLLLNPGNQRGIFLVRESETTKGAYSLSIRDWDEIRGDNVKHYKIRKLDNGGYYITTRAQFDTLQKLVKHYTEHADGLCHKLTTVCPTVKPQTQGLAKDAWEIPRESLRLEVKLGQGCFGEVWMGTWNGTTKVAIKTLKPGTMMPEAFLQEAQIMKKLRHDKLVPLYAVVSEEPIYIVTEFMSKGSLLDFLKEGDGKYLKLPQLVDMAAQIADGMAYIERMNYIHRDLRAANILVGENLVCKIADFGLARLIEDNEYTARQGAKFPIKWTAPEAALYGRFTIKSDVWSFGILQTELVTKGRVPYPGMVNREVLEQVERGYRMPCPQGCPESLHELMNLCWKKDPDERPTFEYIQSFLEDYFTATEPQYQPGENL

For the molecule `NC(=O)c1cn(Cc2c(F)cccc2F)nn1`, the Potency result in test [1] and in test [3] was “inactive” each time. For the same molecule, the call in test [2] was inactive.
As to `Cc1cc(C)c(/C=C2\C(=O)Nc3ccccc32)[nH]1`, the Potency in test [4] was 1.37 µM (active). Moreover, the molecule was called inactive in test [5], in test [2] and in test [6]. Moreover, the Potency entry in test [1] and in test [3] was “inactive” throughout.
Consider `CCN(CC)CCNC(=O)c1cc(S(C)(=O)=O)ccc1OC`, for which the Potency entry in test [1] and in test [3] was “inactive” in each case. Moreover, the molecule was called inactive in test [2] and in test [6].
Take `C[N+](C)(C)CCOC(N)=O`: the Potency entry in test [1] and in test [3] was “inactive” throughout. The call in test [2] and in test [6] was inactive.
As for `CCNC(=O)N1CCN(CCCC(c2ccc(F)cc2)c2ccc(F)cc2)CC1`, the Potency result in test [1] and in test [3] was “inactive” each time. The result in test [2] and in test [6] was inactive.
Consider `C[N+](C)(C)CCOC(=O)CCC(=O)OCC[N+](C)(C)C`, for which the Potency result in test [1] and in test [3] was “inactive” in each case. In addition, the molecule was called inactive in test [2] and in test [6].
Take `CC(=O)OC(C)C[N+](C)(C)C` (centres undefined): the Potency entry in test [1] and in test [3] was “inactive” throughout. Besides, the result in test [2] and in test [6] was inactive.
`CCN(Cc1ccncc1)C(=O)C(CO)c1ccccc1` (centres undefined): the Potency result in test [1] and in test [3] was “inactive” throughout. Further, the outcome in test [2] and in test [6] was inactive.
On to `CN(C)CC/C=C1\c2ccccc2COc2ccccc21`, for which the Potency entry in test [1] and in test [3] was “inactive” throughout. For the same molecule, the outcome in test [2] and in test [6] was inactive.
As for `COc1cc(C(=O)OCCCN2CCCN(CCCOC(=O)c3cc(OC)c(OC)c(OC)c3)CC2)cc(OC)c1OC`, the Potency entry in test [1] and in test [3] was “inactive” in each case. Further, the molecule was called inactive in test [2] and in test [6].
Consider `COc1ccc(CCN(C)CCCC(C#N)(c2cc(OC)c(OC)c(OC)c2)C(C)C)cc1OC` (centres undefined), for which the Potency entry in test [1] and in test [3] was “inactive” in each case. For the same molecule, the molecule was classed as inactive in test [2] and in test [6].
Regarding `FC(F)(F)c1ccccc1-n1ccnc1`, the Potency entry in test [1] and in test [3] was “inactive” throughout. The call in test [2] and in test [6] was inactive.
As for `CCCN1C[C@H](CSC)C[C@@H]2c3cccc4[nH]cc(c34)C[C@H]21`, the Potency result in test [1] and in test [3] was “inactive” in each case. Besides, the molecule was called inactive in test [2] and in test [6].
As to `CN(C)CCN(Cc1cccs1)c1ccccn1`, the Potency result in test [1] and in test [3] was “inactive” in each case. Moreover, the molecule was called inactive in test [2] and in test [6].
As to `COc1ccc([C@@H]2Sc3ccccc3N(CCN(C)C)C(=O)[C@@H]2OC(C)=O)cc1`, the Potency result in test [1] and in test [3] was “inactive” each time. Also, the result in test [2] and in test [6] was inactive.
In the case of `CCCCCCCC/C=C\CCCCCCCC(=O)NCc1ccc(O)c(OC)c1`, in test [1], the Potency result is “inactive”. In addition, the outcome in test [2] and in test [6] was inactive.
Consider `Cc1nc2c([nH]1)c(=O)n(C)c(=O)n2Cc1ccco1`, for which the Potency entry in test [1] and in test [3] was “inactive” throughout. In addition, the molecule was called inactive in test [2] and in test [6].
Regarding `NC(Cc1ccc(Cl)cc1)C(=O)O` (centres undefined), the Potency result in test [1] and in test [3] was “inactive” in each case. The outcome in test [2] and in test [6] was inactive.
`CCO/C([O-])=N/c1c[n+](N2CCOCC2)no1`: the Potency entry in test [1] and in test [3] was “inactive” throughout. The outcome in test [2] and in test [6] was inactive.
For the molecule `CN1C(=O)CC[C@H]1c1cccnc1`, the Potency result in test [1] and in test [3] was “inactive” throughout. Besides, the outcome in test [2] and in test [6] was inactive.
For the molecule `CC(C)(C)c1ccc(C(=O)CCCN2CCC(OC(c3ccccc3)c3ccccc3)CC2)cc1`, the Potency entry in test [1] and in test [3] was “inactive” throughout. Also, the call in test [2] and in test [6] was inactive.
As for `Cc1ccc(/C(=C\CN2CCCC2)c2ccccn2)cc1`, the Potency entry in test [1] and in test [3] was “inactive” throughout. Further, the outcome in test [2] and in test [6] was inactive.
Regarding `CN(C)CCCN1c2ccccc2Sc2ccccc21`, the Potency entry in test [1] and in test [3] was “inactive” in each case. Moreover, the outcome in test [2] and in test [6] was inactive.
Turning to `NC(N)=NC(=O)Cc1c(Cl)cccc1Cl`, the Potency entry in test [1] and in test [3] was “inactive” throughout. Further, the molecule was called inactive in test [2] and in test [6].
For `Cc1nnc(SCC2=C(C(=O)O)N3C(=O)[C@@H](NC(=O)Cn4cnnn4)[C@H]3SC2)s1`, the Potency result in test [1] and in test [3] was “inactive” in each case. In addition, the molecule was classed as inactive in test [2] and in test [6].
For the molecule `c1cnc(N2CCN(Cc3ccc4c(c3)OCO4)CC2)nc1`, the Potency entry in test [1] and in test [3] was “inactive” each time. For the same molecule, the outcome in test [2] and in test [6] was inactive.
As for `CC(=O)[C@]1(O)Cc2c(O)c3c(c(O)c2[C@@H](O[C@H]2C[C@H](N)[C@H](O)[C@H](C)O2)C1)C(=O)c1ccccc1C3=O`, the Potency result in test [1] and in test [3] was “inactive” each time. In addition, the molecule was called inactive in test [2] and in test [6].
Turning to `CCCCCN(CCCCC)C(=O)C(CCC(=O)O)NC(=O)c1ccc(Cl)c(Cl)c1` (centres undefined), the Potency result in test [1] and in test [3] was “inactive” in each case. Besides, the result in test [2] and in test [6] was inactive.
For the molecule `Cc1nc2ccccn2c(=O)c1CCN1CCC(C(=O)c2ccc(F)cc2)CC1`, the Potency in test [1] is 19 µM (active). The call in test [2] and in test [6] was inactive. Besides, the Potency entry in test [3] was “inactive”.
With `CC1=C(C)C(=O)C(CCCCC#CCCCC#CCO)=C(C)C1=O`, the Potency entry in test [1] and in test [3] was “inactive” each time. For the same molecule, the call in test [2] and in test [6] was inactive.
Consider `CCN(CC)CC(=O)Nc1c(C)cccc1C`, for which the Potency result in test [1] and in test [3] was “inactive” each time. Also, the outcome in test [2] and in test [6] was inactive.

The values above are taken from PubChem BioAssay (NCATS).
